# Reference: PubChem BioAssay AID743287 (Broad Institute, 2014)
# Where “and” joins values, the source holds several entries; their conditions need not be identical. Equal values may be shown once. The whole screen tested about 370,000 compounds, of which about 2,300 (0.62%) were called active. The sample holds actives, similar compounds and a random draw of the others, so the mix is not that of the screen. Values without a mark were called inactive.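 How the source made its calls: active means lowest replicate activation of at least 40%, so every replicate reaches that level; inactive means the rest.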
# Assay: GLuc luminescence reporter in INS-1E cells, primary screen for activators of glucose-dependent secretion of insulin (AID 743287);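 further: 0% = median of neutral control wells and 100% = median of IBMX positive control wells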
# Conditions: INS-1E GLuc reporter insulin secretion, 2-3 h, at 16.6 µM, hits give high values
row,Compound,activation
1,COc1ccc(CN(C)C[C@H]2OCCCC[C@H](C)Oc3ccc(NS(=O)(=O)c4ccc(C)cc4)cc3C(=O)N([C@@H](C)CO)C[C@H]2C)cc1,-29.4%
2,COc1ccc(NC(=O)N(C)C[C@@H]2Oc3c(NS(=O)(=O)c4cn(C)cn4)cccc3C(=O)N([C@H](C)CO)C[C@@H]2C)cc1,8.28%
3,C[C@@H]1CN([C@H](C)CO)C(=O)c2cccc(NS(=O)(=O)c3cn(C)cn3)c2O[C@H]1CN(C)S(=O)(=O)c1ccc(Cl)cc1,12%
4,O=C(Nc1ccc2c(c1)OCO2)c1sc2cc(Cl)ccc2c1Cl,69.2% (active)
5,CO[C@@H]1CN(C)C(=O)c2ccc(NS(=O)(=O)c3ccc(Cl)cc3)cc2OC[C@@H](C)N(C)C[C@H]1C,-6.5% and 12.1%
6,COc1ccc(C2CC(=O)Nc3sc(=N)c4c(N)c(C#N)c(N)nc4c32)cc1OC (stereo unspecified),70.3% (active)
7,COc1ccc(NC(=O)N(C)C[C@H]2Oc3c(NC(=O)Nc4cccc5ccccc45)cccc3C(=O)N([C@H](C)CO)C[C@@H]2C)cc1,-5.46%
8,O=C(C[C@H]1C[C@H]2c3cc(NC(=O)NC4CCCC4)ccc3O[C@H]2[C@@H](CO)O1)NCc1ccc(-c2ccccc2)cc1,-0.703%
9,Cc1ccc(S(=O)(=O)N(C)c2nc3ccccc3n3c(C(C)C)nnc23)cc1,66.1% (active)
10,CC1CC(=S)Nc2ccccc2N1Cc1ccccc1 (stereo unspecified),-14.5%
11,CC(=O)Nc1ccc(S(=O)(=O)N2CCC(C(=O)NC3CC3)CC2)cc1,29.2%
12,O=C(CN(CC1CCCO1)C(=O)CNS(=O)(=O)c1ccccc1)NCc1ccccc1 (stereo unspecified),1.79%
13,COC(=O)C1=C(C)N(Cc2cccc(C(F)(F)F)c2)C(=NCc2ccccc2)NC1c1ccc(Cl)cc1 (stereo unspecified),160% (active)
14,C[C@@H]1CN([C@H](C)CO)C(=O)Cc2cc(NC(=O)Nc3ccc(C(F)(F)F)cc3)ccc2O[C@@H]1CN(C)S(=O)(=O)c1ccccc1,7.64%
15,CCCNC(=O)N1CCC2(CC1)CN(C(=O)c1cccnc1)[C@@H](CO)c1[nH]c3cc(OC)ccc3c12,20.9%
16,C/C=C/c1ccc2c(c1)O[C@@H](CN(C)C(=O)c1ccncc1)[C@@H](C)CN([C@H](C)CO)S2(=O)=O,9.46%
17,COCC(=O)N(C)C[C@H]1Oc2cc(Br)ccc2S(=O)(=O)N([C@H](C)CO)C[C@H]1C,46.1% (active)
18,COCCCNC(=S)N(Cc1ccccc1)Cc1ccc(F)cc1,-5.03%
19,C=CCNc1nc(N)c([N+](=O)[O-])c(NC2CCCCC2)n1,20.2%
20,COCc1ccc(CN2CCC(Oc3ccc(C(=O)NCc4ccccn4)cc3)CC2)o1,2.23%
21,O=C(Nc1ccccc1F)N[C@H]1C=C[C@H](CC(=O)N2CCCCC2)O[C@H]1CO,-5.96%
22,CCn1c(CNC(=O)c2ccco2)nnc1SCC(=O)Nc1cccc(F)c1,-2.18%
23,C=CCN=C1NC(c2cccc(C(F)(F)F)c2)C(C(=O)OC)=C(C)N1C (stereo unspecified),-3.97%

row,Compound,activation
1,CC1(C(=O)NS(=O)(=O)c2ccccc2)CCN1C(=O)C1CCCCC1 (stereo unspecified),4.33%
2,COCC(=O)Nc1ccc2c(c1)OC[C@H](C)NC[C@@H](C)[C@H](OC)CN(C)C2=O,-5.25%
3,CC(=O)Nc1cc(-c2ccc(N3CCN(C)CC3)cc2)cn2c(-c3cccc(C(=O)N(C)C)c3)cnc12,40.3% (active)
4,Cc1ccc(S(=O)(=O)CCC(=O)OCc2ccccc2)cc1,-1.88%
5,O=C(CSc1nc2[nH]ncc2c(=O)[nH]1)Nc1ccc(F)cc1,5.73%
6,CCC1OC(C2CC2)CC2=C1C(=O)OC(C)(C)O2 (stereo unspecified),44.5% (active)
7,CCOC(=O)c1sc2nc(C)nc(Nc3ccc(OC)c(OC)c3)c2c1C,15.4%
8,CN(C)C(=O)c1ccc(-c2ccc(C3[C@@H]4CN(C(=O)Nc5ccccc5)C[C@H]3N4)cc2)cc1 (stereo partly specified),-5.33%
9,COc1ccccc1CNS(=O)(=O)c1cc(C(=O)NCc2ccccn2)c(Cl)cc1Cl,4.38%
10,O=C(C1CCCCC1)N1C[C@@H]2N[C@H](C1)C2c1ccc(-c2cccc(F)c2)cc1 (stereo partly specified),22.3% and -4.66%
11,S=C(NCCCc1cnc[nH]1)NCCCN(Cc1ccc(Cl)c(Cl)c1)c1ccc(Br)cn1,17%
12,Cc1ccc(COC(=O)CN2C(=O)NC3(CCCC3)C2=O)cc1,6.93%
13,CC(C)c1ccc(NS(=O)(=O)c2cn(C)c(=O)n(C)c2=O)cc1,18.1%
14,NC(=O)Nc1ccccc1C(=O)NCCc1ccccc1,16.6%
15,Cc1cc(NCc2cccnc2)no1,-3.31%
16,CCCN1Cc2cccc(C(=O)NCc3ccccc3)c2C1=O,72.4% (active)
17,CNC[C@H]1Oc2ccccc2CC(=O)N(C)C[C@H]1C,13.7%
18,Cc1ccc2c(C)c(C(=O)N(C)CCC3CCCCO3)oc2c1C (stereo unspecified),0.532%
19,NC(Cc1ccc(F)cc1)c1csc(Nc2nncc3ccccc23)n1 (stereo unspecified),-32.2%
20,CC(C)NC(=O)Nc1ccc2c(c1)CC(=O)N(C)C[C@@H](C)[C@@H](CN(C)C(=O)OC(C)(C)C)O2,9.38%
21,COc1cccc2cc(C(=O)NCc3ccc(C)cc3)c(=N)oc12,12.3%
22,CO[C@@H]1CN(C)C(=O)c2ccc(NS(C)(=O)=O)cc2OC[C@@H](C)N(C(=O)CC2CC2)C[C@@H]1C,-7.78%
23,COc1ccc(NC(=O)Nc2ccc3c(c2)C(=O)N([C@@H](C)CO)C[C@@H](C)[C@@H](CN(C)C(=O)Nc2ccc(F)cc2)OCCCC[C@@H](C)O3)cc1,-7.03%
